Data as given in PubChem BioAssay AID1159580 (chemical genetic matrix, 2015).
“And” between values parts separate entries of the source, which are not always exact repeats. Equal values may be shown once. The whole screen tested about 5,500 compounds, of which about 2,000 (36%) were called active. About 18% were inconclusive and are not listed. Rule as the data show it: active = normalized growth mostly below about 0.91 (no sharp cut-off); inconclusive = no clear call, values can overlap the other calls; inactive = mostly above about 0.92. Some of the results follow.

Test: chemical genetic growth profiling, strain panel (AID 1159580);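 also: tested at 20 µM; growth read once vehicle control cultures reached saturation at 30 °C; 1 = growth at the plate median or of vehicle wells; lower values mean less growth of the strain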
Conditions: S. cerevisiae deletion strains, growth OD

Measured: normalized growth

CN(C)CCCN1c2ccccc2Sc2ccccc21
inactive: locus YAL013W, strain DEP1, active compounds read low 0.988 and 0.967 | locus YAL021C, strain ccr4, active compounds read low 0.92 | locus YAL026C, strain drs2, active compounds read low 0.936 | locus YAL030W, strain snc1, active compounds read low 1.01 | locus YAL040C, strain CLN3, active compounds read low 0.964 | locus YBL061C, strain skt5, active compounds read low 1 | locus YBR009C, strain hhf1, active compounds read low 0.985 | locus YBR021W, strain FUR4, active compounds read low 0.961 | locus YBR023C, strain chs3, active compounds read low 1 | locus YBR171W, strain sec66, active compounds read low 0.996 | locus YBR229C, strain ROT2, active compounds read low 0.999 | locus YBR231C, strain swc5, active compounds read low 1.03 | locus YBR279W, strain paf1, active compounds read low 0.977 | locus YCL011C, strain gbp2, active compounds read low 0.996 | locus YCL016C, strain dcc1, active compounds read low 1.01 | locus YCL029C, strain bik1, active compounds read low 1.02 | locus YCL061C, strain MRC1 (second series), active compounds read low 0.983 | locus YCL061C, strain MRC1, active compounds read low 0.993 | locus YCL069W, strain vba3, active compounds read low 0.978 | locus YCR088W, strain abp1, active compounds read low 0.984 | locus YDL005C, strain med2, active compounds read low 1.03 | locus YDL035C, strain GPR1, active compounds read low 1.02 | locus YDL040C, strain nat1, active compounds read low 1 | locus YDL074C, strain BRE1, active compounds read low 1.01 | locus YDL101C, strain DUN1, active compounds read low 1.03 | locus YDL134C, strain PPH21, active compounds read low 1.01 | locus YDL185W, strain tfp1, active compounds read low 1.01 | locus YDL192W, strain arf1, active compounds read low 1.02 | locus YDR001C, strain nth1, active compounds read low 0.985 | locus YDR069C, strain doa4, active compounds read low 0.94 | locus YDR101C, strain arx1, active compounds read low 1.01 | locus YDR137W, strain rgp1, active compounds read low 1.13 | locus YDR150W, strain NUM1, active compounds read low 1.01 | locus YDR159W, strain sac3, active compounds read low 0.984 | locus YDR162C, strain NBP2, active compounds read low 1 | locus YDR195W, strain ref2 1.07 | locus YDR297W, strain sur2, active compounds read low 1.01 | locus YDR318W, strain mcm21, active compounds read low 1.02 | locus YDR334W, strain swr1, active compounds read low 0.95 | locus YDR335W, strain msn5, active compounds read low 0.994 | locus YDR363W, strain ESC2, active compounds read low 0.976 | locus YDR388W, active compounds read low 1.01 | locus YDR392W, strain spt3, active compounds read low 1.09 | locus YDR502C, strain sam2, active compounds read low 1.01 | locus YEL003W, strain gim4, active compounds read low 0.994 | locus YEL037C, strain rad23, active compounds read low 0.976 | locus YEL061C, strain CIN8 (second series), active compounds read low 0.96 | locus YEL061C, strain CIN8, active compounds read low 1 | locus YER002W, strain NOP16, active compounds read low 0.988 | locus YER015W, strain faa2, active compounds read low 0.991 | locus YER016W, strain bim1, active compounds read low 0.986 | locus YER110C, active compounds read low 1.02 | locus YER111C, strain swi4, active compounds read low 0.973 | locus YER155C, strain BEM2 (second series), active compounds read low 1.01 | locus YER155C, strain BEM2, active compounds read low 1 | locus YER167W, strain BCK2, active compounds read low 1.01 | locus YFR010W, strain ubp6, active compounds read low 0.92 | locus YGL078C, strain dbp3, active compounds read low 1.01 | locus YGL086W, strain mad1, active compounds read low 1.02 | locus YGL167C, strain pmr1, active compounds read low 0.981 | locus YGL173C, strain kem1, active compounds read low 0.981 | locus YGL227W, strain vid30, active compounds read low 0.996 | locus YGL240W, strain doc1, active compounds read low 1.04 | locus YGL248W, strain PDE1, active compounds read low 1 | locus YGL253W, strain hxk2, active compounds read low 0.994 | locus YGR078C, strain PAC10, active compounds read low 1.01 | locus YGR135W, strain pre9, active compounds read low 0.993 | locus YGR229C, strain SMI1, active compounds read low 0.971 | locus YGR252W, strain gcn5, active compounds read low 0.975 | locus YHR013C, strain ard1, active compounds read low 0.964 | locus YHR027C, strain rpn1, active compounds read low 0.989 | locus YHR030C, strain SLT2, active compounds read low 1 and 1.01 | locus YHR079C, strain IRE1 (second series), active compounds read low 1.01 | locus YHR079C, strain IRE1, active compounds read low 1.01 | locus YHR094C, strain hxt1, active compounds read low 1.01 | locus YHR129C, strain ARP1, active compounds read low 1.02 | locus YHR142W, strain chs7, active compounds read low 1.01 | locus YHR200W, strain rpn10, active compounds read low 1.02 | locus YIL066C, strain RNR3, active compounds read low 1 | locus YIL073C, strain SPO22, active compounds read low 1.02 | locus YIL125W, strain kgd1, active compounds read low 1.01 | locus YIR030C, strain dcg1, active compounds read low 1.02 | locus YJL092W, strain hpr5, active compounds read low 0.989 | locus YJL095W, strain BCK1 (second series), active compounds read low 1 | locus YJL095W, strain BCK1, active compounds read low 0.987 and 1.02 | locus YJL115W, strain asf1, active compounds read low 0.975 | locus YJL129C, strain trk1, active compounds read low 1.01 | locus YJL134W, strain LCB3, active compounds read low 1 | locus YJL154C, strain vps35, active compounds read low 0.977 | locus YJL164C, strain tpk1, active compounds read low 0.992 | locus YJL166W, strain qcr8, active compounds read low 0.995 | locus YJL168C, strain set2, active compounds read low 1.02 | locus YJL187C, strain SWE1 (second series), active compounds read low 1 | locus YJR043C, strain POL32, active compounds read low 1.02 | locus YJR066W, strain TOR1, active compounds read low 0.963
